Shown are actives, neighbours in structure and some others; about 15% of the full set was active somewhere.
HCV inh: blocks hepatitis C virus; Huh7.5.1 HCVcc-Cre infection, luciferase reporter, 44 h; Potency, µM (titrated, usually from 41.8 µM), inactives show at the highest dose activity change, negative = inhibition, actives largely listed as inhibitors; hit rate 3.4% among 340,000; AID 651820; further: potency means the concentration at half of the fitted maximal effect; on the % scale 0 is the no-effect control and ±100 the full control effect
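Whole-lifecycle infectious HCVcc-Cre system; cells 1,000/well, compound then virus (~0.5 moi) added 4 h after plating, 44 h culture. Luciferase read 15 sec following 15 min substrate incubation, room temp.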
Pf growth 48h: inhibits P. falciparum growth in the first generation, 48 h; P. falciparum luciferase growth in erythrocytes, 48 h; Potency, µM (top dose mostly 28.7 µM), for inactives: at the top dose activity change, negative = inhibition, usual class: inhibitors; hit rate 5.9% among 310,000; further: potency means the concentration at half of the fitted maximal effect; on the % scale 0 is the no-effect control and ±100 the full control effect
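Parasite viability was followed by luminescence of a genomically integrated firefly luciferase. Cultures held 0.1% parasitemia at 2% hematocrit (final), incubated under 5% CO2 at 37 C.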
SARS PLpro yeast: inhibitors of SARS-CoV papain-like protease in yeast; S. cerevisiae expressing SARS-CoV PLpro, growth rescue; Potency, µM (titrated, usually from 32.9 µM), without a hit: at the top dose activity, positive = growth rescue, actives largely listed as activators; hit rate 0.19% among 330,000; calls by dose curve; further: potency means the concentration at half of the fitted maximal effect; 0% is about no effect; nearly all actives have a fitted effect of over 55% in size
Sm TGR block: blocks Schistosoma mansoni thioredoxin glutathione reductase | Q962Y6 | purified TGR, DTNB reduction, TNB absorbance 405 nm | Potency, µM (titrated, usually from 114 µM), for the others: at the top dose activity change, negative = inhibition, usual class: inhibitors | hit rate 3% among 360,000; further: potency means the concentration at half of the fitted maximal effect; on the % scale 0 is the no-effect control and ±100 the full control effect; nearly all actives have a fitted effect of over 60% in size
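Kinetic colorimetric format: TGR-catalysed, NADPH-driven DTNB reduction monitored via TNB absorbance. Enzyme dispensed at 20 nM; compound exposure 15 min at room temperature before reaction start.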
Pf growth 96h: inhibits malaria parasite growth, 96 h; Potency, µM (top dose mostly 28.7 µM), for inactives: top-dose activity change, negative = inhibition, most hits filed as inhibitors; hit rate 6.9% among 320,000; P. falciparum luciferase reporter growth, 96 h; AID 504834; further: potency means the concentration at half of the fitted maximal effect; on the % scale 0 is the no-effect control and ±100 the full control effect
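Compounds incubated with erythrocytes infected by luciferase-expressing P. falciparum (2% hematocrit, 0.05% parasitemia final) for 96 hours, 37 C in 5% CO2. Growth inhibition scored as decreased luciferase luminescence.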
HCMV inh: inhibitors of human cytomegalovirus; HFF cells, HCMV-luciferase reporter, 72 h; stronger effect = lower value; activity change, negative = inhibition, % at 57.5 µM; hit rate 4.5% among 410,000; AID 1259415; in the data active means activity change below about -60%; inconclusive means no clear call, values can overlap the other calls; inactive means above about -39%; further: on the % scale 0 is the no-effect control and ±100 the full control effect
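Two compound doses tested in HFFs infected with HCMV-luciferase, MOI 1 PFU/cell, 72 h at 37C. Lysate luminescence read with OneGlo; data normalized against buffer-only and 10uM Salinomycin inhibitor controls.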
Starred values were filed as active, the others as inactive; i = inactive; u = inconclusive; x = no result shown; [ ] = remark or other dose. Unless noted, the call rests on the fitted dose curve; in most records, active means well fitted curve in the direction sought with a large enough effect; inconclusive means small, poorly fitted or top-dose-only effect, or another doubt; inactive means no such curve, though single readings can be large; an effect the other way counts as inactive or inconclusive.

SMILES	HCV inh	Pf growth 48h	SARS PLpro yeast	Sm TGR block	Pf growth 96h	HCMV inh
O=C(NC1CCCCC1)c1cc(-c2ccco2)on1	6%	72%	-4%	5%	12µM*	64
Cc1ccc(-c2nc3cc(Br)cnc3nc2-c2ccc(C)cc2)cc1	13µM*	u	1%	3%	15µM*	-37
COc1ccc(C(=O)N2CCCN(C)CC2)cc1S(=O)(=O)N(C)Cc1ccccc1	1%	u	4%[6.58 µM]	35µM*	u	-9
Cc1ccc(S(=O)(=O)N2CCOCC2)cc1C(=O)Nc1ccc(N2CCCCCC2)cc1	5µM*	u	4%	1%	u	-64*
COc1ccc(C(C)=O)cc1CSc1ncccn1	u	0%	1%	-28%	10%	u
COc1cccc(C(=O)Nc2cccnc2)c1	-1%	87%	6%	-10%	x	12
CC(=O)Nc1ccc(-c2cc(-c3ccc(NC(C)=O)cc3)nc(-c3ccccc3)n2)cc1	u	7%	-14%	0%	u	u
COc1ccc2[nH]c3nc(SCc4nnc(-c5ccccc5)o4)nnc3c2c1	u	u	0%	1%	i	-94*
COc1cccc(-c2nn(C)c3sc(C(=O)N4CCOCC4)cc23)c1	-7%	x	-11%	0%	2.3µM*	90
Cn1c(O)c(N=NC(=S)Nc2ccccc2F)c2cc(S(=O)(=O)N3CCOCC3)ccc21	u	u	-3%	-1%	u	-63*
Cc1cccc(NC(=O)c2sc3nc4n(c(=O)c3c2C)N=C(c2ccc(F)cc2)CS4)c1C	x	x	x	0%	x	-3
COCCNC(=O)CSc1nc2cc3c(cc2c(=O)n1Cc1ccco1)OCO3	u	15%	-4%	2%	23%	-37
CCCCCCSc1ccc([C@H]2N[C@@](CC(C)C)(C(=O)OC)[C@H]3C(=O)N(CC)C(=O)[C@@H]23)cc1	u	u	3%	-2%	u	71
Cc1ccc(-c2cc(C(=O)OCC(=O)c3ccccc3)c3cccc(Cl)c3n2)cc1	x	x	x	-1%	x	-12
CCCN1C(=O)c2ccccc2NC1c1ccc(OC)cc1O (centres undefined)	11%	u	-2%	-4%	x	-91*
Cc1cc(NC(=O)COc2cccc([N+](=O)[O-])c2)no1	-4%	1.7µM*	3%	45µM*	-29%	-26
CCOc1ccccc1NC(=O)Nc1cc2c(cc1N1CCCCC1)n(CC)c(=O)n2CC	x	x	x	-12%	x	-62*
COc1ccccc1NC(=S)N(Cc1ccc(C)cc1)Cc1cccnc1	5%	13%	3%	1%	u	34
Cc1ccc(C)c2[nH]c(=O)c(CCNC(=O)c3cc4ccccc4o3)cc12	14%	u	-3%	3%	u	12
COc1cc2oc(-c3ccc(O)cc3)cc(=O)c2c(O)c1OC	u	-1%	0%	-10%	10µM*	-110*
CCN(CC)CCC=C(c1cccs1)c1cccs1	u	x	x	x	x	-25
COc1ccc(Cl)cc1C=CC=Nc1ccccc1O	u	x	x	x	x	-38
c1ccc(CCCNc2ncnc3nc[nH]c23)cc1	u	18%	-6%	-2%	u	5
NC(=O)C1(Nc2ccc(Cl)cc2)CCCC1	4%	x	x	x	x	-6
CCN(CC)C(=O)c1ccc(-c2nnc(Nc3cccc(O)c3)c3ccccc23)cc1	2%	2.9µM*	-3%	-8%	-13%	u
SMILES	HCV inh	Pf growth 48h	SARS PLpro yeast	Sm TGR block	Pf growth 96h	HCMV inh
Fc1ccc(N/N=C2/CCSc3sccc32)c(F)c1	9%	63%	0%	25µM*	0%	64
CCOc1ccc2oc(C(=O)N3CCN(c4ccccn4)CC3)c(C)c2c1	-12%	-15%	-6%	-10%	13µM*	-6
Cc1cccc(NC(=S)NCc2cccn2C)c1	u	x	-9%	-20%	12µM*	11
O=C(NCc1ccccc1)c1ccc2nccnc2c1	3%	x	6%	-3%	41%	u
CC(C)Oc1ccc(CNC(=O)Nc2ccc3c(c2)N(C)C(=O)c2ccccc2S3)cc1	x	x	x	1%	x	-76*
C/C(=N\N1CCCCCC1)c1c(O)n(-c2ccc(C)cc2)c(=O)[nH]c1=O	7%	u	2%	0%	12µM*	-37
CCOc1ccc(NC(=O)Cn2c(=O)n(-c3cccc(Cl)c3)c(=O)c3c2c2cc(C)ccc2n3C)cc1	x	x	x	7%	x	24
CCOC(=O)CSc1nc2sc3c(c2c(=O)n1C1CCCCC1)CCN(C)C3	u	1.5µM*	-23%	-19%	u	-28
CN(C)CCCC1(O)c2ccccc2C=Cc2ccccc21	-6%	u	18%	-22%	-71%	23
CCCOc1cccc(C(=O)N/N=C/c2coc3ccccc3c2=O)c1	8%	22%	u	0%	13µM*	-10
CCOC(=O)c1ccccc1NC(=O)CN(c1ccccc1OCC)S(C)(=O)=O	18%	9.3µM*	u	0%	11%	-12
CCCc1nc2cc(C)c(Br)c(C)n2c1Cc1ccc(OC)cc1C	x	x	x	x	x	5
CCCCCOc1ccc(/C(C)=N/NC2=NCCN2)cc1	u	7.4µM*	-2%	0%	12µM*	13
O=c1cc(-c2ccc(O)cc2)oc2c(O)c(O)c(O)c(O)c12	34%	1%	0%	4µM*	19%	-33
COc1ccccc1C(OC(=O)c1ccco1)C(=O)NC(C)(C)C (centres undefined)	6%	6%	14%	-14%	x	-82*
Cc1cc(C)cc(Oc2nc3ccccn3c(=O)c2/C=C(\C#N)C(=O)NC2CCS(=O)(=O)C2)c1 (centres undefined)	-26%	u	-2%	-15%	-17%	28
S=c1nc(-c2ccccc2)[nH]c2ccc(Br)cc12	16%	3%	0%	-15%	-3%	59
O=[N+]([O-])c1ccc(N2CCc3ccccc3C2)cc1	-19%	37%	-4%	2%	0%	-102*
Cc1ccc(S(=O)(=O)N(CC(=O)Nc2ccc(C(N)=O)cc2)C(=O)N2CCN(C)CC2)cc1	17%	6%	2%	8%	48%	-17
O=C(Nc1cccc(C(F)(F)F)c1)c1cccc(C(=O)Nc2cccc(C(F)(F)F)c2)c1	x	x	x	-1%	x	-32
